Test results published in PubChem BioAssay (Tox21).
Results filed as inconclusive are left out. Activity calls are given as the source filed them. Unless noted, the call rests on the fitted dose curve; in most records, active means well fitted curve in the direction sought with a large enough effect in the repeat runs; inconclusive means weak or mixed curves; inactive means no such curve, though single readings can be large; an effect the other way counts as inactive or inconclusive.

What was measured:
[1] = qHTS assay to identify small molecule antagonists of the estrogen receptor alpha (ER-alpha) signaling pathway using the BG1 cell line in the presence of 0.1 nM 17-beta-estradiol - cell viability counter screen (AID 1259241); further: nearly all actives have a fitted effect of over 40% in size
In short: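 VM7Luc4E2 cells (endogenous full-length ER-alpha, 4xERE-luciferase), cultured 5 days in charcoal-stripped serum, exposed to compounds with 0.1 nM 17beta-estradiol (final) for 22 hr at 37C. Viability read in same wells as live-cell protease fluorescence after 30 min.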

[2] = qHTS assay to identify small molecule antagonists of the androgen receptor (AR) signaling pathway using the MDA cell line in the presence of 0.5 nM R1881 - cell viability counter screen (AID 1259242); further: nearly all actives have a fitted effect of over 45% in size
In short: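 Counter screen for cytotoxicity run in the same wells as the AR antagonist reporter screen: MDA-kb2 cells were treated 16 hr with test compounds and 0.5 nM R1881, then live-cell protease activity was measured by fluorescence.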

[3] = molecular target: Estrogen receptor (Homo sapiens) (UniProt P03372); assay: qHTS assay to identify small molecule antagonists of the estrogen receptor alpha (ER-alpha) signaling pathway using the BG1 cell line in the presence of 0.1 nM 17-beta-estradiol (AID 1259244); further: nearly all actives have a fitted effect of over 50% in size
In short: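 Cells: VM7Luc4E2, endogenous ER-alpha, 4x ERE-luc stable. Pre-culture 5 d, phenol red-free, charcoal-stripped FBS. Plated 24 h, compound + E2 0.1 nM final, 22 h 37C/5% CO2. Readout ONE-Glo luminescence.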

[4] = qHTS assay to identify small molecule HDAC inhibitors (AID 1259364); further: nearly all actives have a fitted effect of over 45% in size; further: potency means the concentration at half of the fitted maximal effect; on activity change, negative = inhibition: top concentration of the series differs between compounds
In short: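 Luminescence from a cell-permeant luminogenic class I/II HDAC substrate reports endogenous deacetylase activity in intact HCT-116 cells treated with compounds for 2 h.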

[5] = qHTS assay to identify small molecule HDAC inhibitors - cell viability counter screen (AID 1259365); further: series mostly up to about 92 µM; nearly all actives have a fitted effect of over 50% in size
In short: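 Wild-type HCT-116 cells, 1,500/well, cultured overnight, then compound-treated 2 h at 37 C. Viability measured as ATP luminescence with CellTiter-Glo after 30 min at room temperature.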

[6] = qHTS assay to identify small molecule agonists of the sonic hedgehog signaling (Shh) pathway - cell viability counter screen (AID 1259366); further: nearly all actives have a fitted effect of over 50% in size
In short: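 NIH/3T3-derived Gli1-Luc reporter cells, 2,000 per well, received compound after 4 h and were treated about 23 h at 37C. Viability measured in the same wells by CellTiter-Fluor fluorescence after 1 h.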

[7] = qHTS assay to identify small molecule antagonists of the sonic hedgehog signaling (Shh) pathway - cell viability counter screen (AID 1259367); further: nearly all actives have a fitted effect of over 55% in size
In short: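 NIH/3T3-derived Gli1-Luc reporter cells, 2,000/well, plated 4 hr before compound addition, then stimulated with conditioned medium for 24 hr at 37C. Viability measured in the same wells by CellTiter-Fluor fluorescence, reagent added at 23 hr for 1 hr.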

[8] = qHTS assay to identify small molecule phospholipidosis (PLD) inducers (AID 1259344; active means well fitted curve in the direction sought with a large enough effect; an effect the other way counts as inactive or inconclusive)
In short: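 HepG2 cells, 900/well, treated with compound plus LipidTOX Red for 24 h at 37 C; amiodarone positive and DMSO negative controls. Fixed with paraformaldehyde/Hoechst, then high-content imaging scored LipidTOX pit count and integrated intensity per well and per cell.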
On the % scale 0 is the no-effect control and ±100 the full control effect.

Chain of Estrogen receptor (Homo sapiens) (P03372 whole entry, looked up): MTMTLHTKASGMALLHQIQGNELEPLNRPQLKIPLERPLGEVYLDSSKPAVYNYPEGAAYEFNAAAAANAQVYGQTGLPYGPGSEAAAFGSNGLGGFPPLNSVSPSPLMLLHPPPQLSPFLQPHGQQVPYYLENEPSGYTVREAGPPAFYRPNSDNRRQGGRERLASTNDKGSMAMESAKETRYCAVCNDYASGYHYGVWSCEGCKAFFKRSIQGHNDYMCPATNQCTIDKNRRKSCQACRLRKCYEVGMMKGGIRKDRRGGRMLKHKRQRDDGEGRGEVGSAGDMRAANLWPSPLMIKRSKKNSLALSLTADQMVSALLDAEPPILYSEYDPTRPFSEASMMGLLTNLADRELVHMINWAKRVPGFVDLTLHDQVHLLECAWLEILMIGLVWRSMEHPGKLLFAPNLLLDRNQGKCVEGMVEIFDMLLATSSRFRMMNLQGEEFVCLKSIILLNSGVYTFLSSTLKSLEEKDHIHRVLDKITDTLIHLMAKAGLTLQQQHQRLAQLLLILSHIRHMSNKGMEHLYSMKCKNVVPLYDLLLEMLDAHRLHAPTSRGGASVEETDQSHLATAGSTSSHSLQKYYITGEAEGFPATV

COC[C@H](c1ccc(C(F)(F)F)cc1)N1CCN(C2(C)CCN(C(=O)c3c(C)ncnc3C)CC2)C[C@H]1C
inactive: outcome [1] | outcome [2] | outcome [3] | Potency [4] | outcome [5] | Potency [6]

Nc1ccc2cc(S(=O)(=O)O)ccc2c1
inactive: outcome [1] | outcome [3] | Potency [4] | outcome [5] | Potency [6]

c1ccc(CCCc2ccccn2)cc1
inactive: outcome [1] | outcome [2] | outcome [3] | outcome [5] | Potency [6] | outcome [7]
active: Potency [4] 4.33 µM

C=CC(=O)N1CCOCC1
inactive: outcome [1] | outcome [2] | Potency [4] | Potency [6]

CC1(C)OC(=O)Nc2ccc(Br)cc21
inactive: outcome [1] | outcome [2] | outcome [3] | Potency [4] | Potency [6] | outcome [7]

CC(C)COC(=O)C(C)C
inactive: outcome [1] | outcome [2] | outcome [3] | Potency [4] | outcome [5] | Potency [6] | outcome [7]

COC(=O)CCCCCCCCC(=O)OC
inactive: outcome [1] | outcome [2] | outcome [3] | Potency [4] | outcome [5] | Potency [6] | outcome [7]

CCCOCC(C)OCC(C)O (centres undefined)
inactive: outcome [1] | Potency [4] | outcome [5] | Potency [6] | outcome [7]

CC1(C)SC(C)(C)SC(C)(C)S1
inactive: outcome [1] | outcome [3] | Potency [4] | Potency [6] | outcome [7]

CCCCc1ccc2cccc(S(=O)(=O)O)c2c1
inactive: outcome [1] | outcome [2] | outcome [3] | Potency [4] | outcome [5] | Potency [6] | outcome [7]

O=c1[nH]c2ccccc2c(=O)n1CCCl
inactive: outcome [1] | outcome [2] | Potency [4] | outcome [5] | Potency [6] | outcome [7]

CC(CCO)CCCC(C)(C)O (centres undefined)
inactive: outcome [1] | outcome [2] | Potency [6] | outcome [7]

C=CCOc1nc(OCC=C)nc(OCC=C)n1
inactive: outcome [1] | outcome [2] | Potency [4] | outcome [5] | outcome [7]

CN(C)N=Nc1ccccc1
inactive: outcome [1] | outcome [2] | Potency [4] | Potency [6] | outcome [7]

Cc1ccc(N)cc1[N+](=O)[O-]
inactive: outcome [1] | outcome [2] | Potency [4] | outcome [5] | Potency [6] | outcome [7]

CNc1ncnc2nc[nH]c12
inactive: outcome [1] | outcome [2] | outcome [3] | Potency [4] | Potency [6]

NC(=S)Nc1cccc2ccccc12
inactive: activity change, negative = cytotoxicity [1] 7.82% [at 8.39 µM] | viability change, negative = cytotoxic [2] 0.661% [at 8.39 µM] | activity change, negative = inhibition [4] 2.32% [at 8.39 µM] | viability change, negative = cytotoxic [7] 0.784% [at 8.39 µM]

[O-][N+](=Nc1ccccc1)c1ccccc1
active: Potency [4] 9.69 µM
inactive: outcome [1] | outcome [2] | outcome [3] | Potency [8] | outcome [5] | outcome [7]

NC(=O)Nc1nc2ccccc2[nH]1
inactive: outcome [1] | outcome [2] | outcome [3] | Potency [4] | outcome [5] | Potency [6]

CC(C)(O)Cc1ccccc1
inactive: outcome [1] | outcome [2] | outcome [3] | Potency [4] | Potency [6] | outcome [7]

c1ccc(SCCSc2ccccc2)cc1
inactive: outcome [1] | outcome [2] | outcome [5] | Potency [6]

NC(=O)c1c(Cl)cccc1Cl
inactive: outcome [1] | outcome [2] | outcome [3] | Potency [4] | outcome [5] | Potency [6] | outcome [7]

CC(C)CCCC(C)NCCC(C)C (centres undefined)
inactive: outcome [1] | outcome [2] | outcome [3] | Potency [4] | outcome [5] | Potency [6]

C=CCn1c(=O)n([C@@H]2O[C@H](CO)[C@@H](O)[C@H]2O)c2nc(N)[nH]c(=O)c21
inactive: outcome [1] | outcome [2] | outcome [3] | Potency [8] | Potency [4] | outcome [5] | outcome [7]

O=[N+]([O-])c1ccc(CCO)cc1
inactive: outcome [1] | outcome [2] | outcome [3] | Potency [4] | outcome [5] | Potency [6] | outcome [7]

O=c1[nH]c(=O)n([C@H]2O[C@H](CO)[C@@H](O)[C@@H]2O)cc1/C=C\Br
inactive: outcome [1] | outcome [2] | outcome [3] | Potency [4] | Potency [6] | outcome [7]

CCCCC=O
inactive: outcome [1] | Potency [4] | outcome [5] | Potency [6]

CC(C)=CCC/C(C)=C/C(=O)O
inactive: outcome [1] | outcome [2] | outcome [3] | Potency [4] | outcome [5] | Potency [6] | outcome [7]

CC(=O)NC(Cc1ccccc1)C(=O)O (centres undefined)
inactive: outcome [1] | outcome [2] | outcome [3] | Potency [8] | Potency [4] | outcome [5] | outcome [7]

O=S(=O)(c1cccc2cnccc12)N1CCCNCC1
inactive: outcome [1] | outcome [2] | Potency [8] | Potency [4] | outcome [5] | outcome [7]

COc1cc(CCC(C)=O)ccc1O
inactive: outcome [1] | outcome [2] | outcome [5] | outcome [7]

CCCCCCCCC=O
inactive: outcome [1] | outcome [2] | Potency [4] | outcome [5] | Potency [6] | outcome [7]

CCCCCCCCCCCl
inactive: outcome [1] | outcome [2] | outcome [3] | Potency [4] | outcome [5] | outcome [7]

Cc1nc(-c2ccc(OCC(C)C)c(C#N)c2)sc1C(=O)O
inactive: outcome [1] | outcome [2] | outcome [3] | Potency [8] | Potency [6] | outcome [7]

CO
inactive: outcome [1] | outcome [2] | Potency [8] | Potency [4] | outcome [5] | outcome [7]

CCCCN(CCO)CCO
inactive: outcome [1] | outcome [2] | outcome [3] | Potency [4] | outcome [5] | Potency [6] | outcome [7]
